This is a sample that favours compounds with a hit; in the whole collection about 3.5% have one here.
GPR151 activ – activators of human GPR151 | Q8TDV0 | activation, % at 11.2 µM | actives 1% (n = 650,000) | PathHunter beta-arrestin GPR151 cells, luminescence; in the data active = activation above about 4.9%;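 also: 0% = median of compound wells and 100% = cells with positive control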
TEAD-YAP block – TEAD-YAP interaction inhibition | HEK-TIYL cells, TEAD-Gal4/YAP UAS-luciferase luminescence | inhibition, % at 9.12 µM | actives 1.4% (n = 640,000) | AID 1259422; in the data active = inhibition above about 32%;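 also: 0% = median of test compound wells and 100% = reference inhibitor wells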
MITF primary – inhibitors of human MITF. inhibition, % at 2.6 µM. actives 0.91% (n = 650,000). AlphaScreen MITF homodimerization, bead proximity signal; in the data active = inhibition above about 50%;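 also: 0% = vehicle wells with protein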
FBW7 act – human FBW7 E3 ligase activation, primary screen; Q969H0; AlphaScreen FBW7–phospho-cyclin E peptide binding, activator screen; actives 0.13% (n = 650,000); normalized activity (activation), % at 26.1 µM; in the data active = normalized activity above about 1.9%;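 also: purified mutant Fbw7 with reduced substrate affinity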
Target sequence (Q969H0 whole entry, looked up): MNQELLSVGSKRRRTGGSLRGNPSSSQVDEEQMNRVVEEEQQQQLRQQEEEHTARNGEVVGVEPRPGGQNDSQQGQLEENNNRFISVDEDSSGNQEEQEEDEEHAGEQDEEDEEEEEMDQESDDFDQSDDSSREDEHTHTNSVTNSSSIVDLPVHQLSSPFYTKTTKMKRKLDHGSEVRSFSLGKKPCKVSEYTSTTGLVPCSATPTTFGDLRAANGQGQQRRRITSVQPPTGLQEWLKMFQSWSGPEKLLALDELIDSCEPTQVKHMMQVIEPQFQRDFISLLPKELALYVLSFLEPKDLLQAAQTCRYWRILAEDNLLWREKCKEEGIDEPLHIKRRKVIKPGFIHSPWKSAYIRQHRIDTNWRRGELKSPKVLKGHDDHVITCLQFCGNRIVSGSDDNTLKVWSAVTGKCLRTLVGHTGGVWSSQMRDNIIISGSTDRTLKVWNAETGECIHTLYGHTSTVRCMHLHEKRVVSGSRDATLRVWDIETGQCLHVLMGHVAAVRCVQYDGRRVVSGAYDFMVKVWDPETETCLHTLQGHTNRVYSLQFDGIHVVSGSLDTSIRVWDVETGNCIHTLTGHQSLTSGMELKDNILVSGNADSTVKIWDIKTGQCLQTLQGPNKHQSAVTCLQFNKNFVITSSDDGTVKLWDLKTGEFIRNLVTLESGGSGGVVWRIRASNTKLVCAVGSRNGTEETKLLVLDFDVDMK
Starred values were filed as active, the others as inactive.

SMILES | GPR151 activ | TEAD-YAP block | MITF primary | FBW7 act
CCCCC(=O)NC(c1cccs1)c1ccc2cccnc2c1O (stereo not drawn) | -1 | 88* | 49 | -1
CCCc1oc2ccc(NS(=O)(=O)c3ccc(Br)cc3)cc2c1C(=O)OCC | 0 | 42* | -12 | 0
COc1ccccc1CCNC(=O)C1CC12CCN(CCC(C)C)CC2 (stereo not drawn) | -1 | 5 | -1 | 0
Fc1ccccc1CN1CCN(c2ccccn2)CC1 | -1 | -13 | 4 | 0
COc1ccc(Cl)cc1-c1cc2c(c(OC)c1)OCCN(C(=O)c1cn[nH]c1)C2 | -1 | -9 | -7 | 0
COc1cccc(OC)c1C(=O)Nc1cc(C)ccc1C | 0 | 4 | -8 | 0
O=C(NCC(c1ccco1)S(=O)(=O)c1cccs1)c1ccco1 (stereo not drawn) | 0 | -1 | 21 | 1
Cc1cccc(Cc2c(C)nc3c(C(=O)N4CCCC4)cnn3c2C)c1 | 2 | -6 | -1 | 0
Cc1noc(C)c1-c1nc(NCc2nc3ccccc3[nH]2)c2ncn(C(C)C)c2n1 | 1 | 49* | -2 | 0
Cc1cc(C(=O)COC(=O)C2=COCCO2)c(C)n1Cc1cccs1 | -4 | 62* | -2 | 0
Cc1ccc(N2C(N)=C(C#N)C(c3cc(Br)cs3)C3=C2CCCC3=O)cc1 (stereo not drawn) | 1 | 34* | 3 | 0
CSc1ccc(/C=C2\C(=O)ON=C2C)cc1 | 0 | -3 | 79* | 1
Cc1cc(O)cc(O)c1/C=N/NC(=O)c1cc(-c2ccccc2)n[nH]1 | -1 | 33* | -27 | 0
Cc1ccnc(N2CCC(C(=O)Nc3ccccc3Br)CC2)n1 | -1 | 9 | 22 | 2.1*
CC1C=CCC2C(=O)N(c3ccc(Cl)c(C(=O)O)c3)C(=O)C12 (stereo not drawn) | 1 | 2 | 6 | 0
O=C1C(C=Nc2ccccc2O)=C(O)c2ccccc21 | -8 | 49* | 1 | 0
COc1cccc(-c2cnc3ccc(NCC4CC4)nn23)c1 | 0 | 47* | -11 | 0
CCNc1ncc(C)c(NCc2cccc(C(F)(F)F)c2)n1 | 3 | 23 | -5 | 0
O=C(CCc1ccccc1)Nc1ccc(Oc2ccc3c(c2)C(=O)NC3=O)cc1 | 0 | 52* | -3 | 0
COc1ccccc1N1CCN(C(=O)CSc2nc3ccccc3c(=O)n2CCC(=O)NC2CCCCC2)CC1 | 2 | 46* | -9 | 0
COc1cc(C(=O)N2CCN(C(=O)c3ccccc3F)CC2)cc(OC)c1OC | 0 | -7 | 13 | 1
CN1CCCCC1C(=O)N/N=C/c1c(O)ccc2ccccc12 (stereo not drawn) | 2 | 78* | 84* | 0
CC1=C(C(=O)OCC2CCCO2)C(c2coc3ccc(C)cc3c2=O)C2=C(CC(C)(C)CC2=O)N1 (stereo not drawn) | 1 | 1 | 3 | 0
O=S(=O)(Nc1ccc2cn[nH]c2c1)c1ccc2ccccc2c1 | 1 | 4 | 1 | 0
CCOC(=O)c1ccccc1NC(=O)c1cnc(N2CCN(c3ccccn3)CC2)c2ccccc12 | 0 | 9 | -6 | 0
SMILES | GPR151 activ | TEAD-YAP block | MITF primary | FBW7 act
N#C/C(=C\c1cccc(Cl)c1Cl)c1nn(CCO)c(N)c1C#N | 1 | 49* | 9 | 0
CCOc1cc(CN2CCCCC2)ccc1OC | 1 | 10 | 2 | 0
CCCOc1ccc(/C(O)=C2\C(=O)C(=O)N(CCN(C)C)C2c2ccc(OC)c(OC)c2)c(C)c1 (stereo not drawn) | 1 | -7 | -6 | 0
O=C(NCCN1CCOCC1)c1ccc2c(=O)n(CC3CCCO3)c(=S)[nH]c2c1 (stereo not drawn) | -1 | -6 | 11 | 0
N[C@H](Cc1ccc(I)cc1)C(=O)O | -1 | -4 | 5 | 0
CN(C)c1ccc(/C=N/NC(=O)c2cccc(O)c2)cc1 | -6 | 60* | -4 | 0
C[C@@H]1CN(C(=O)c2nc3ccc(Cl)cn3c2CNCCc2cnccn2)C[C@H](C)O1 | 0 | 6 | 9 | 0
CCOc1cc(/C=C2\N=C(c3ccc(C)cc3)OC2=O)ccc1OCc1ccccc1 | 0 | 12 | 8 | 0
COc1ccc(C(=O)Nc2ccc(NC(=O)c3ccccn3)cn2)cc1 | 1 | 0 | -6 | 0
Cc1ccc(-c2csc(Nc3cccc(O)c3)n2)cc1 | -1 | 74* | -13 | 0
O=[N+]([O-])c1ccc(Oc2ccccc2O)c2c1no[n+]2[O-] | -3 | -13 | 66* | -2
CCCNc1cc(C)nc(-c2ccc(C(=O)N3CCN(C)CC3)cc2)n1 | -2 | -43 | -6 | 0
CN(C)C(=O)CSc1nnc(-c2ccco2)n1C | -1 | 5 | 17 | 2.1*
COc1cc(Nc2nc(-c3ccc(N4CCOCC4)nc3)ncc2C)cc(OC)c1OC | -1 | 30 | 5 | 0
Cc1cc(OCC(=O)Nc2ccncc2)cc(C)c1Br | -1 | 33* | -5 | 0
CC(C)NC(=O)c1cc(-c2ccc(Br)cc2)on1 | -1 | -57 | 13 | 1
CSc1ccccc1NC(=O)CN(C)CC(=O)Nc1ccc(C(N)=O)cc1 | 1 | -4 | 14 | 0
CC(=O)c1cc2c(cc1NS(=O)(=O)c1ccc(C)cc1)OCCO2 | 0 | 37* | 11 | 0
CCOCc1cc(CN2CCN(c3ccccc3OC)CC2)c(O)c2ncccc12 | 0 | 10 | 91* | -1
COc1cccc(NC(=O)C(=O)NCC(C)O)c1 (stereo not drawn) | -1 | -57 | -14 | 0
CCC(C)OC(=O)C1=C(C)NC2=C(C(=O)CC(c3ccccc3)C2)C1c1cccc2ccccc12 (stereo not drawn) | 0 | 9 | 6 | 2.2*
COc1ccc(NC(=O)COc2ccc(/C=N/NC(=S)NC(C)C)cc2OC)cc1 | -1 | 33* | 6 | 0
COc1cc(Cl)c(CN2CCc3nnc(C4CCCO4)n3CC2)cc1OC (stereo not drawn) | 0 | -9 | 9 | 0
N#Cc1cc2cc3c(cc2nc1NCCNC(=O)C(F)(F)F)OCO3 | -2 | -8 | -10 | 0
O=Cc1ccc(OCC(=O)O)c(Br)c1 | -1 | 3 | 2 | 0
SMILES | GPR151 activ | TEAD-YAP block | MITF primary | FBW7 act
CCCCOc1nnc(-c2ccc(OC)cc2)c2ccccc12 | 0 | -6 | 0 | 0
CCOC(=O)c1ccc(N/C=C\C(=O)c2ccc3c(c2)OCO3)cc1 | -1 | 33* | -11 | 0
O=C(c1c(F)cccc1Cl)N(c1ccccc1)C1C=CS(=O)(=O)C1 (stereo not drawn) | 1 | -11 | -4 | 0
Fc1ccc(-c2cnc3ccc4ccncc4c3c2)cc1 | 0 | -8 | 16 | 0
CC(C)(C)c1ccc(-c2nc(-c3c(F)cccc3F)no2)cc1 | 1 | 68* | -8 | 0
COC(=O)Nc1ccc(S(=O)(=O)N2c3ccccc3CCC2C)cc1 (stereo not drawn) | 1 | 53* | -8 | 0
COc1cc(Nc2cc(-c3ccc(N4CCOCC4)nc3)nc(N)n2)cc(OC)c1OC | 1 | 23 | 13 | 1
O=[N+]([O-])c1ccc(O)c(/C=N\Nc2ccnc3cc(Cl)ccc23)c1 | -1 | 8 | 17 | 0
COC(=O)C1=CN(Cc2ccc(OC)cc2)C=C(C(=O)OC)C1c1ccc(OC)c(OCc2ccccc2)c1 | -1 | 50* | -3 | 0

Screens: PubChem BioAssay, The Scripps Research Institute Molecular Screening Center
